BAZ2B inh: blocks human BAZ2B | AID 504333 | Q9UIF8 | Potency, µM (top dose mostly 114 µM), without a hit: at the top dose activity change, negative = inhibition, usual class: inhibitors | AlphaScreen BAZ2B-H3K14Ac peptide displacement | actives 4.4% (n = 360,000); also: potency is read from the fitted curve at half-maximal effect; % is scaled to controls: 0 for no effect and ±100 for the full control effect; nearly all actives have a fitted effect of over 60% in size
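In this displacement format the biotinylated H3(5-23) peptide acetylated at Lys14 serves as ligand at 50 nM, with BAZ2B at 50 nM in PBS pH 7.4 containing 0.01% Tween-20. Donor and acceptor beads are 10 ug/mL final.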
HP1b chromo inh: inhibitors of HP1-beta chromodomain binding to methylated histone tails. AlphaScreen HP1-beta / biotin-H3K9me3 peptide binding. Potency, µM (titrated, usually from 114 µM), for the others: at the top dose activity change, negative = inhibition, hits mostly inhibitors. actives 0.56% (n = 390,000); also: potency is read from the fitted curve at half-maximal effect; nearly all actives have a fitted effect of over 70% in size
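AlphaScreen: HP1-beta (50 nM) preformed 30 min with biotin-H3(1-18)K9me3 peptide (50 nM) in PBS pH 7.4, 0.01% Tween-20. Compound added for 30 min at RT, then streptavidin donor/nickel chelate acceptor beads (10 ug/mL) for 30 min.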
PI5P4K alpha inh: PI5P4K alpha (human) kinase inhibition; PI5P4Kalpha enzyme, ADP-Glo luminescence, 60 min; active compounds read low; max response, %; actives 1.2% (n = 330,000); AID 652105; active = max response of -50% or lower; inconclusive = between -30% and -50%; inactive = -30% or higher; also: value at the top dose of about 77 µM; % is scaled to controls: 0 for no effect and ±100 for the full control effect
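qHTS, 1536-well: enzyme/substrate mix, compound by pin tool, 5 microM ATP final; RT 60 min; ADP-Glo reagents 1 (45 min) then 2 (30 min); luminescence.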
PLK1 PBD inh: inhibitors of human PLK1 polo-box domain binding; P53350; Plk1 PBD binding of FITC phosphopeptide, fluorescence polarization; Potency, µM, for the others: max response, negative = inhibition, actives largely listed as inhibitors; actives 2.8% (n = 360,000); AID 720504; also: potency is read from the fitted curve at half-maximal effect; series mostly up to about 57 µM; % is scaled to controls: 0 for no effect and ±100 for the full control effect; nearly all actives have a fitted effect of over 65% in size
G9a block: G9a (human) methyltransferase inhibition | G9a H3K9 monomethylation, AlphaScreen, 2 h | Potency, µM (highest dose often 102 µM), for the others: top-dose activity, negative = inhibition, usual class: inhibitors | actives 8.8% (n = 350,000) | Q96KQ7 | AID 504332; also: potency is read from the fitted curve at half-maximal effect; % is scaled to controls: 0 for no effect and ±100 for the full control effect; nearly all actives have a fitted effect of over 75% in size
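Readings reflect AlphaScreen signal from monomethyl-H3K9 antibody detection. HMT at 20 nM; substrate b-H3K9 500 nM; cofactor SAM 20 uM; 2 h RT reaction; compounds tested as titrations in qHTS with 15 min preincubation.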
JMJD2A Tudor inh: JMJD2A Tudor domain (human) inhibition; O75164; AlphaScreen JMJD2A-Tudor / H3K4me3 peptide binding; Potency, µM (highest dose often 114 µM), for the others: top-dose activity change, negative = inhibition, usual class: inhibitors; actives 4.4% (n = 390,000); also: potency is read from the fitted curve at half-maximal effect; % is scaled to controls: 0 for no effect and ±100 for the full control effect; nearly all actives have a fitted effect of over 50% in size
Target sequence (O75164 whole entry, looked up, the tested form may be a part): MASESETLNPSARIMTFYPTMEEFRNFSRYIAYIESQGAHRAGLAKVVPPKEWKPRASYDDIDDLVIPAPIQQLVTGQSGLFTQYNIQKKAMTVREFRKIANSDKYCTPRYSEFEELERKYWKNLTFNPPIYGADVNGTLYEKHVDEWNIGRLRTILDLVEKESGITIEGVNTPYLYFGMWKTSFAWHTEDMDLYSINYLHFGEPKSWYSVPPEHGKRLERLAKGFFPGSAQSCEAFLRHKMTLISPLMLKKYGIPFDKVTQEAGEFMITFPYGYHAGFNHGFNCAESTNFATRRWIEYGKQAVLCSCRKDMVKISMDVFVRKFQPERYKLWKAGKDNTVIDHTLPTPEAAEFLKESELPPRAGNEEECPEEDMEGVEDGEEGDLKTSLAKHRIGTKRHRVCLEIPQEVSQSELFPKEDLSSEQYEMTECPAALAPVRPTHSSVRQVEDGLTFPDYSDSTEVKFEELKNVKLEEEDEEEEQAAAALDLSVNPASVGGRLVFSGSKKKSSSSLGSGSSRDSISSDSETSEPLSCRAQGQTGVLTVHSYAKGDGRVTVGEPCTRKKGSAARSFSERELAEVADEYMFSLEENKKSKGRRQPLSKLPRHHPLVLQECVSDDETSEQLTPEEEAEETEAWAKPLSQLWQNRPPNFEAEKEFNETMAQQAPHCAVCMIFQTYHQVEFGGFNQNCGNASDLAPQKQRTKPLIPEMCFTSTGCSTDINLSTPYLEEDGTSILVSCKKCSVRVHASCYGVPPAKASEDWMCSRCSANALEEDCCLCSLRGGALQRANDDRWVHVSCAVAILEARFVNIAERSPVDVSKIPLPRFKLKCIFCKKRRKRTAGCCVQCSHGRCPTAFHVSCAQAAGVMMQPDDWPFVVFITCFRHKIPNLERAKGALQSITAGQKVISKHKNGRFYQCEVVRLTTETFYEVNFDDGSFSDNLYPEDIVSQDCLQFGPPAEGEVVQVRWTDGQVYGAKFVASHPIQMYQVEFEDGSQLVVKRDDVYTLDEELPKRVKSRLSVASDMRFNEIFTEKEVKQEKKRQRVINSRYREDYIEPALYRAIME
Active calls of the source: *; ? = inconclusive; nt = no result given; [ ] = another dose, or the depositor's remark. An excerpt weighted towards active compounds, which were near 12% of everything screened. Unless noted, calls follow the shape of the dose curve; as a rule, active = well fitted curve in the direction sought with a large enough effect; inconclusive = small, poorly fitted or top-dose-only effect, or another doubt; inactive = no such curve, though single readings can be large; an effect the other way counts as inactive or inconclusive.

SMILES	BAZ2B inh	HP1b chromo inh	PI5P4K alpha inh	PLK1 PBD inh	G9a block	JMJD2A Tudor inh
CCOc1cccc2cc(C(N)=O)c(=N)oc12	-4%	28%[57 µM]	-3	-6%	32µM*	-3%
CCN(CC)C(=O)COC(=O)c1cc(-c2ccc(OC)cc2)nc2ccccc12	25%	78%	nt	0%	30%[59 µM]	26%
COc1ccc(C(=O)c2coc3c2C(=O)C(=O)c2ccccc2-3)cc1	25µM*	?	-15	?	nt	?
Cn1c(N)c(C(=O)CCl)c(=O)n(Cc2ccccc2)c1=O	-2%	39%	-3	17µM*	8%	-10%
CCNC(=O)C1(C)CCCN(Cc2ccccc2-c2ccccc2)C1 (stereo unspecified)	nt	nt	-5	-1%	nt	nt
O=C1c2cccc3cccc(c23)C(=O)N1CCCn1ccnc1	nt	28%	-1	-2%	nt	-27%
COCCNC(=O)CSc1nc2scc(-c3ccccc3)c2c(=O)[nH]1	-23%	14%	-21	-23%	50µM*	-10%
COc1ccc(-n2c(=S)[nH]c3cc(C(=O)NCc4cccnc4)ccc3c2=O)cc1	2%	52%	-2	-13%	4%	-17%
CCOCCN1CCN(C2c3ccccc3CSc3ccccc32)CC1 (stereo unspecified)	nt	?	-3	-4%	nt	13µM*
BrC(=C\c1ccccc1)/C=N/N1CCN(Cc2ccccc2)CC1	?	?	1	-2%	45µM*	?
Cc1sc(N/N=C/c2cccs2)nc1-c1ccccc1	-27%	?	-4	?	45µM*	25µM*
Cc1cc(C)cc(C(=O)NC(CC(N)=O)c2ccc(NCC3CC3)c([N+](=O)[O-])c2)c1 (stereo unspecified)	5%[57.1 µM]	33%	0	4%	79µM*	-12%
CC(=O)Nc1ccc(NC(=O)c2ccc(-c3ccccc3Cl)o2)cc1	5%	13%	0	-9%	-34%	-23%
CCc1nn2c(=O)cc(COC(=O)c3cccc(NC(=O)COc4ccccc4)c3)nc2s1	-4%	38%	nt	nt	20%[59 µM]	-5%
Cc1ccc(S(=O)(=O)Cc2ccc(C(=O)N3CCc4ccccc4C3)o2)cc1	50µM*	?	?	?	50µM*	56µM*
CC(C)CCNC(=O)C(NS(=O)(=O)c1ccc2c(c1)c(=O)n(C)c(=O)n2C)c1ccccc1 (stereo unspecified)	8%	56%	3	-26%	8.9µM*	-14%
C=CCN1C(=NC(=O)COc2ccc(Cl)cc2)SC2CS(=O)(=O)CC21 (stereo unspecified)	-11%[57.1 µM]	51%	1	-12%	-4%	-9%
O=[N+]([O-])c1ccc(Nc2ccccc2O)c2nonc12	?	?	-11	-14%	?	50µM*
O=C(COc1cc2oc(=O)c3c(c2cc1Cl)CCCC3)NCC1CCC(C(=O)O)CC1 (stereo unspecified)	-23%	34%	7	-4%	1%	-9%
COCC(=O)n1nc(-c2ccccc2)nc1NCc1ccc(N(C)C)cc1	32µM*	50µM*	-2	-4%	-4%[12.7 µM]	35µM*
Cc1cc(C)cc(Nc2cc(C(=O)NCc3ccccc3)c3ccccc3n2)c1	nt	81%	nt	nt	47%[59 µM]	-4%
COc1ccc(NC2CCCN(C(=O)CSc3ccncc3)C2)cc1 (stereo unspecified)	50µM*	-6%	-5	-22%	40µM*	-26%
Cc1nc(N2C(=O)C(=O)/C(=C(/O)c3ccccc3)C2c2ccco2)sc1C (stereo unspecified)	0%	5%	-15	-22%	?	?
CC1Cn2c(C(=O)NCc3cccc(Br)c3)cc3cccc(c32)S1 (stereo unspecified)	12%	76%	nt	nt	29%[59 µM]	34%
S=C(c1c[nH]c2ccccc12)N1CCOCC1	-20%	?	3	15µM*	11µM*	-26%
CCN(CC)CCN1C(=O)C(=O)/C(=C(/O)c2ccc(F)cc2)C1c1cccnc1 (stereo unspecified)	-9%	30%	1	?	25µM*	-14%
Oc1ccccc1/C=N/n1cnn(Cc2ccccc2Cl)c1=S	-20%	2%	-27	4.7µM*	3.5µM*	18µM*
